From PubChem BioAssay (NCI)
This is part of a sample that, as a whole, favours compounds with a hit. Of some 83,000 tested, about 20% had one in any assay.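 Cells were grown in 96-well plates and exposed to the test compound at a single concentration for 48 hours; results are reported as percent growth, with values below 10 considered active.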 Values without a mark were called inactive. Activity calls are given as the source filed them.

system: HL-60(TB) leukemia; assay: NCI-60 one-dose screen, 48 h (100 = growth as untreated, 0 = no growth, -100 = all killed); details: 10 µM unless noted

Row | SMILES | growth
1 | CCCCCCCCCCCCNC(=O)[C@H]1CSC(c2cc(Br)cs2)N1 (some centres undefined) | -36.9% (active)
2 | c1ccc(Nc2nc(-c3ccccn3)cs2)nc1 | 1.61% (active)
3 | Cc1ccc(/C=C2\COc3ccc(O)cc3C2=O)cc1 | -31.7% (active)
4 | [N-]=[N+]=NCc1ncc(-c2ccc(C(F)(F)F)cc2)c(NC2CCCCCC2)n1 | 43.4% [50 µM]
